# SW480 rerep: DNA re-replication induction in SW480 cells; SW480 DNA re-replication, Hoechst DNA content imaging, 48 h; Potency, µM (titrated, usually from 46.1 µM), for the others: at the highest dose re-replication activation, hits mostly activators; hit rate 1.8% among 340,000; AID 624297; note: % of control where 0% means no effect; nearly all actives have a fitted effect of over 55% in size
#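 Treated cells incubate 48 hr (37 C, 5% CO2), are stained 40 min with Hoechst, and nuclear fluorescence is enumerated; a rise in nuclei with high DNA signal marks re-replication.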
# HT1080 IDH1KD tx: HT-1080 IDH1 knockdown cell toxicity (counter line); HT-1080 IDH1 knockdown viability, ATP luminescence, 48 h; Potency, µM (titrated, usually from 46.1 µM), for inactives: top-dose activity, negative = toxicity, most hits filed as cytotoxic; hit rate 2% among 360,000;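 note: 0% = DMSO wells and -100% = cell-free medium wells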
#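 HT-1080-IDH1KD cells (IDH1 knocked down), 750/well in RPMI with 5% FBS, treated with compound 48 h at 37 degrees C. Viability by CellTiter-Glo luminescence, normalised to DMSO and no-cell wells; concentration-response curves classed.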
# HT1080NT lethal: kills 2HG-producing HT-1080-NT fibrosarcoma cells | HT-1080-NT fibrosarcoma viability, CellTiter-Glo ATP luminescence, 48 h | hit rate 1.6% among 360,000 | Potency, µM (doses to about 46.1 µM), for the others: at the highest dose activity, negative = less viability, hits mostly cytotoxic;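 note: NT is the 2HG producing partner of a matched IDH1 knockdown line; 0% = DMSO-treated cells and -100% = media-only wells without cells; nearly all actives have a fitted effect of over 55% in size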
#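 Compounds were tested in concentration-response format on HT-1080-NT cells for 48 hours at 37 degrees C. Cell viability came from CellTiter-Glo luminescence; curves were classified by r2, response magnitude and activity.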
# MCF10A rerep: DNA re-replication induction in MCF 10a cells | hit rate 2.9% among 350,000 | Potency, µM (doses to about 46.1 µM), inactives show at the highest dose activity, positive = re-replication, hits mostly activators | MCF 10A DNA re-replication, Hoechst nuclear intensity, 48 h | AID 624296; note: % of control where 0% means no effect; nearly all actives have a fitted effect of over 50% in size
# KB-V1 MDR tox: KB-V1 MDR subline cytotoxicity; KB-V1 MDR cells viability, CellTiter-Glo, 72 h; Potency, µM (highest dose often 46.1 µM), hits mostly cytotoxic; hit rate 3.4% among 400,000; note: % is set by controls: 0 for no effect and ±100 for the full control effect; nearly all actives have a fitted effect of over 60% in size
#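 KB-V1 MDR subline cells in DMEM (phenol-red free, 10% FBS) exposed to compounds in qHTS concentration series for 72 h at 37 degrees C. Viability read by CellTiter-Glo luminescence; concentration-effect curves fitted after normalization and correction.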
# KB-3-1 cytotox: KB-3-1 parental cell cytotoxicity. KB-3-1 viability, CellTiter-Glo ATP luminescence, 72 h. Potency, µM (titrated, usually from 46.1 µM), usual class: cytotoxic. hit rate 1.4% among 400,000. AID 1347075; note: % is set by controls: 0 for no effect and ±100 for the full control effect; nearly all actives have a fitted effect of over 60% in size
#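 Cells are dispensed, compounds pinned in, plates held at 37 °C for 72 h, then CellTiter-Glo is added and luminescence read after 10 minutes. Cell line: parental KB-3-1 in phenol-red-free DMEM, 10% FBS.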
# * = called active by the depositor; i = inactive; ? = inconclusive; . = no result shown. Sampled rows, rich in hits. Any-hit rate of the full collection: about 8%. Calls come from the whole dose curve; as a rule, active = well fitted curve in the direction sought with a large enough effect; inconclusive = small, poorly fitted or top-dose-only effect, or another doubt; inactive = no such curve, though single readings can be large; an effect the other way counts as inactive or inconclusive. Potency is the fitted concentration of half-maximal effect.
SMILES,SW480 rerep,HT1080 IDH1KD tx,HT1080NT lethal,MCF10A rerep,KB-V1 MDR tox,KB-3-1 cytotox
Cc1onc(-c2c(F)cccc2Cl)c1C(=O)Nc1ccc(S(=O)(=O)N2CCOCC2)cc1,1%,-9%,-1%,2%,i,i
Oc1c(C(c2ccccc2Cl)N2CCCC2)ccc2cccnc12 (stereo not drawn),-4%,?,?,?,i,13µM*
N#Cc1c(NC(=O)CSc2ncn[nH]2)sc2c1CCCCC2,?,?,?,-1%,4.1µM*,i
COc1ccc(OC)c2sc(N(CCCN(C)C)C(=O)c3ccco3)nc12,.,.,.,.,i,i
CCc1nnc(NC(=O)c2ccc(S(=O)(=O)N3CCCCCC3)cc2)s1,1%,-3%,?,14%,i,i
COC(=O)c1ccc(C(=O)OC)c(NC(=S)N2CCN(c3cccc(Cl)c3)CC2)c1,-2%,-13%,-4%,11%,16µM*,i
O=C(O)C1C2C=CC(C2)C1C(=O)NCc1cccs1 (stereo not drawn),2%,20%,14%,20%,?,i
CC(=O)c1c(C)[nH]c(-c2ccccc2)c1C,-2%,-2%,-1%,3%,i,i
CN(Cc1ccccc1)C(=O)c1ccccc1NC(=O)C1CC1,4%,10%,6%,-3%,i,i
Cc1cc(C)c(OCCOCCN2CCN(C)CC2)c(Cl)c1,-34%,3%,-1%,5.8µM*,i,i
CCOC(=O)c1c(S(=O)(=O)Nc2cccc(-c3ccno3)c2)c(C)n(C)c1C,-13%,-8%,10%,4%,i,i
O=C(O)/C(=C/c1ccco1)NC(=O)c1ccc(Br)o1,0%,11%,4%,0%,i,i
COc1ccc(CCNC(=O)CN(c2cccc([N+](=O)[O-])c2)S(C)(=O)=O)cc1,-14%,7%,5%,2%,i,i
COc1ccc(Nc2c3c(nc4ccccc24)CCC3)c(OC)c1,?,16µM*,18µM*,?,4.1µM*,21µM*
CC(C)(C)c1cc(C(C)(C)C)n(-c2ccccc2)n1,1%,3%,5%,?,i,i
Cn1nnnc1SCc1ccc(C(=O)Nc2nccs2)cc1,-3%,1%,?,?,i,i
COc1ccc(CCNc2cn[nH]c(=O)c2Cl)cc1OC,-8%,7%,9%,-11%,i,i
COc1cccc(C(=O)Nc2cccc3c2ccc2cccn23)c1,16µM*,-28%,-23%,?,i,i
CN1C(=O)C2(CCCCC2)C1c1ccccc1 (stereo not drawn),?,12%,16%,-21%,?,i
CCCCCCC#Cc1cncc(C(=O)NNC(=O)Nc2cc(Cl)cc(Cl)c2)c1,-50%,21µM*,?,-32%,?,i
CC(C)[C@H](NC(=O)C1CCN(S(=O)(=O)c2ccc(F)cc2)CC1)C(=O)NCc1ccncc1,-27%,13%,0%,-1%,?,?
CCOC(=O)C1=CC[C@H]2c3c(c4ccc(OC)cc4n3C)C(=O)C1N2S(=O)(=O)c1ccc(C)cc1,?,?,18µM*,?,?,?
CCCn1nnnc1NCc1ccccc1OCc1ccc(F)cc1,?,2%,10%,23µM*,?,i
Cc1c(C(=O)NCc2ccco2)cccc1[N+](=O)[O-],0%,15%,11%,?,i,i
CC1CN(c2ccc([N+](=O)[O-])c(NCCOc3ccccc3)c2)CCN1 (stereo not drawn),16%,16µM*,15µM*,22%,?,i
SMILES,SW480 rerep,HT1080 IDH1KD tx,HT1080NT lethal,MCF10A rerep,KB-V1 MDR tox,KB-3-1 cytotox
COc1ccc(COC(=O)c2cc([N+](=O)[O-])ccc2N2CCOCC2)cc1F,?,0.0052µM*,0.0058µM*,21%,0.073µM*,0.13µM*
Cn1c(NCCN2CCCC2)nc2cc(-c3ccccc3)sc2c1=O,.,13µM*,?,.,i,i
O=C(NCc1ccccc1)c1cccc(S(=O)(=O)NCc2ccccc2)c1,-38%,-2%,-10%,-9%,16µM*,i
CCCn1c(C(O)c2ccc(C)cc2)nc2ccccc21 (stereo not drawn),-2%,0%,3%,?,i,i
CC(=O)c1ccccc1C(=O)N(C)C1CCCN(Cc2ccccc2F)C1 (stereo not drawn),1%,-1%,1%,12%,i,i
CC(C)N(C(=O)CSc1nnc(NC(=O)c2cccs2)s1)C(C)C,-3%,-14%,1%,-1%,23µM*,i
O=C(Cn1cnc2c(nnn2Cc2ccc(F)cc2)c1=O)NCc1ccc(F)cc1,-2%,18µM*,?,?,i,?
COc1cc(C(=O)/C=C/c2cccnc2)ccc1O,16µM*,?,?,5.8µM*,?,?
O=C(CN1C(=O)/C(=C\c2cccc(F)c2)Oc2ccccc21)N1CCN(c2ccccn2)CC1,-67%,5%,16%,9%,i,?
COc1ccc(NC(=O)c2oc3ccccc3c2C)c(OC)c1,0%,-6%,-6%,-1%,21µM*,?
Cc1cc(N/N=C/c2ccncc2)nc2ccccc12,-71%,-4%,7%,-9%,6.5µM*,?
COC(=O)C1C2CC3c4[nH]c5cc(OC)ccc5c4CCN3CC2CC(OC)C1OC (stereo not drawn),2%,.,.,22%,.,.
CCOC(=O)c1cn(CC(=O)Nc2ccccc2C(=O)OCC)nn1,-1%,8%,-1%,3%,i,i
CCCCn1nc(NC(=O)c2cccs2)c2cc3ccccc3nc21,?,?,?,?,26µM*,?
CC1CCN(c2ccccc2NC(=S)NC(=O)c2ccc(-c3cccc([N+](=O)[O-])c3)o2)CC1,-21%,15%,8%,8%,i,i
Cc1ccc(S(=O)(=O)Nc2ccc(N3CCCCC3)cc2)cc1,17%,-12%,-12%,11%,i,i
COc1cc(N=Nc2cccc(S(N)(=O)=O)c2)c2ccccc2c1N,14%,15µM*,21µM*,?,i,23µM*
CCN(C(=O)c1ccco1)c1nc(-c2ccc(OC)cc2)cs1,0%,0%,4%,15%,i,i
Cc1ccc(SCC(=O)NNC(=O)C2CCCCC2)cc1,-7%,7%,12%,-8%,i,i
Cc1ccc(C(=O)CSc2nc3cc(C(=O)NC4CCCC4)ccc3c(=O)n2CC2CCCO2)c(C)c1 (stereo not drawn),.,.,.,.,i,i
